Data: PubChem BioAssay (NCATS)
Unmarked numbers belong to inactive results. Records with an inconclusive call do not appear. Calls of active or inactive are those of the source. Calls follow the shape of the dose curve; as a rule, active = well fitted curve in the direction sought with a large enough effect; inconclusive = small, poorly fitted or top-dose-only effect, or another doubt; inactive = no such curve, though single readings can be large; an effect the other way counts as inactive or inconclusive.

Biological target: Galactokinase (Homo sapiens) (UniProt P51570)
Sequence (P51570 whole entry, looked up): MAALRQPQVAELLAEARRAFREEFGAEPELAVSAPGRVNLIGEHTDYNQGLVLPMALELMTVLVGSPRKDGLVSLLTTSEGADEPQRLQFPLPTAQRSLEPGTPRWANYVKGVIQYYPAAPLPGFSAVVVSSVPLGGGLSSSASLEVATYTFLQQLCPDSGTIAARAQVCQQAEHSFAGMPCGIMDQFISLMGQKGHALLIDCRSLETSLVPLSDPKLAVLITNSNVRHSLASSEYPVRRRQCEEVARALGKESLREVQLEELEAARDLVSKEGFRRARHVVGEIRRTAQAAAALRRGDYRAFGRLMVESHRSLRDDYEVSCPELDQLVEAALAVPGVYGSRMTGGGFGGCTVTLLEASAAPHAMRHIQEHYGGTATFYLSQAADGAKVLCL
Experiment: qHTS Validation Assay for Inhibitors of Human Galactokinase (GALK) (AID 493189); also: 0% is about no effect
Details: purified human GALK enzyme activity, qHTS 7-point titration; series mostly up to 57.5 µM; activity change, negative = inhibition: at the top concentration
Procedure, shortened: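 Compounds were pin-transferred into ATP buffer, then GALK-galactose mix was added (final 5 nM enzyme, 100 uM galactose, 35 uM ATP). After 1 h at room temperature, remaining ATP was measured luminescently.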

Structure (SMILES)	activity change, negative = inhibition [%]
Cc1nc2n(c(=O)c1CCN1CCC(c3noc4cc(F)ccc34)CC1)CCCC2	1.34
O=C1c2ccccc2-c2n[nH]c3cccc1c23	1.69
O=C(NCC1CCCCN1)c1cc(OCC(F)(F)F)ccc1OCC(F)(F)F (centres undefined)	-1.12

Test system: not listed separately
Experiment: Validation screen for small molecules that induce DNA re-replication in SW480 colon adenocarcinoma cells (AID 504364); also: 0% is about no effect
Details: DNA re-replication phenotype (high-content imaging); series mostly up to 46.1 µM; activity (re-replication induction): at the top concentration
Procedure, shortened: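 Hoechst-stained SW480 nuclei, imaged at 405 nm excitation after 48 hr compound exposure, were counted for elevated DNA content as the re-replication signal.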

Structure (SMILES)	activity (re-replication induction) [%]
Cc1nc2n(c(=O)c1CCN1CCC(c3noc4cc(F)ccc34)CC1)CCCC2	-4.55
O=C1c2ccccc2-c2n[nH]c3cccc1c23	-0.873
O=C(NCC1CCCCN1)c1cc(OCC(F)(F)F)ccc1OCC(F)(F)F (centres undefined)	-15.3

Biological target: phosphoglycerate mutase (Leishmania major) (UniProt Q4Q090)
Sequence (Q4Q090 1-553): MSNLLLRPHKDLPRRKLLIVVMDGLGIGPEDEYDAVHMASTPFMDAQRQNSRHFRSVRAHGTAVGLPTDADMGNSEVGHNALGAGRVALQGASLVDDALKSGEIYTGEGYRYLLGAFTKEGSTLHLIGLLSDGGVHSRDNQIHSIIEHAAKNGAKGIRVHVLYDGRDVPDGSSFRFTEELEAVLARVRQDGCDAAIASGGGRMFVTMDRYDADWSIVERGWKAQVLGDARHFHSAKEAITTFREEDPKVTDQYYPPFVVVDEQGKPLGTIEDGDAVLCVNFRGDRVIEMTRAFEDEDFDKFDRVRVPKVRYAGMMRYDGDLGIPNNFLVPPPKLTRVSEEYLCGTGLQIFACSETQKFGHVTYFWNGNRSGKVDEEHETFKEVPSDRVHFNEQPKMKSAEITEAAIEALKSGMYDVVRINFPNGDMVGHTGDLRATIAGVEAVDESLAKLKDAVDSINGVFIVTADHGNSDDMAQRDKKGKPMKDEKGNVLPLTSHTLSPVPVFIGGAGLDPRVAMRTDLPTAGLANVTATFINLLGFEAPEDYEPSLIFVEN
Experiment: qHTS Validation Assay to Find Inhibitors of Phosphoglycerate Mutase (AID 504548); also: potency is read from the fitted curve at half-maximal effect; as to activity change, negative = inhibition: % is scaled to controls: 0 for no effect and ±100 for the full control effect
Details: biochemical enzyme activity; Potency: inhibition qHTS; series mostly up to 57.5 µM; activity change, negative = inhibition: at the top concentration
Procedure, shortened: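 Luminescent end-point read-out via Kinase-GloPlus after a 10-minute development. Reaction: 1.25nM Leishmania major PGAM with substrate and compound, 45 minutes at room temperature in TEA buffer (pH 7.6) with MgCl2 and Tween-20.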

Structure (SMILES)	activity change, negative = inhibition [%]	Potency
Nc1nc(N)c(N=O)c(OCC2CCCCC2)n1	-3.71	–
O=C1c2ccccc2-c2n[nH]c3cccc1c23	–	21.3 µM (active)
CCOC(=O)C(C)Oc1cccc2c(=O)n(CC(=O)Nc3ccc4c(c3)OCCO4)ccc12 (centres undefined)	0.314	–

Biological target: Ubiquitin carboxyl-terminal hydrolase 1 (Homo sapiens) (UniProt O94782)
Sequence (O94782 whole entry, looked up): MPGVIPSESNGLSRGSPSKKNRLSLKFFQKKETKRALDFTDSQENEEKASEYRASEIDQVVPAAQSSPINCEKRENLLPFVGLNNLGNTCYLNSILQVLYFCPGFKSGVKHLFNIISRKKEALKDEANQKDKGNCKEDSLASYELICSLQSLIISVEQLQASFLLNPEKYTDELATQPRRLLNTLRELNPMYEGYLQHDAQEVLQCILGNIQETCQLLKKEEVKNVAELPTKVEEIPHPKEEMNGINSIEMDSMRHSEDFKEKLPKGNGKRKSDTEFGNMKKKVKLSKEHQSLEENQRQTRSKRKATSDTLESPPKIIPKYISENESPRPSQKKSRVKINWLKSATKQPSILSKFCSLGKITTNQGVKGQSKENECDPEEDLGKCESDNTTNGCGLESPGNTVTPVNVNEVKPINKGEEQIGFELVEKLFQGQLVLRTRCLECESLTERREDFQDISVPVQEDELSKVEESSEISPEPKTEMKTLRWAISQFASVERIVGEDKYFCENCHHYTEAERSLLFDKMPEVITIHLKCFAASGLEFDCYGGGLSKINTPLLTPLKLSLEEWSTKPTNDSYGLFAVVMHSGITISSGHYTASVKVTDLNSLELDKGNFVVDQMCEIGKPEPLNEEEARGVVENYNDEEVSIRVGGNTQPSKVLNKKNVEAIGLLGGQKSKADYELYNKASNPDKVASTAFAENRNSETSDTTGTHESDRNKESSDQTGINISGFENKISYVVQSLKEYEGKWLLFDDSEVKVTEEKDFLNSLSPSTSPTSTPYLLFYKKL
Experiment: Inhibitors of USP1/UAF1: Pilot qHTS (AID 504865); also: nearly all actives have a fitted effect of over 35% in size; also: potency is read from the fitted curve at half-maximal effect;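 as to activity change, negative = inhibition: rhodamine fluorescence freed from ubiquitin-rhodamine substrate followed over time; top concentration of the series differs between compounds; % is scaled to controls: 0 for no effect and ±100 for the full control effect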
Details: purified USP1/UAF1, Ub-rhodamine cleavage fluorescence; series mostly up to 114 µM; activity change, negative = inhibition: at the top concentration
Procedure, shortened: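 Kinetic fluorescence assay: 1nM USP1/UAF1, 15 min compound preincubation, then 150nM Ub-Rho; 480/540 nm.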

Structure (SMILES)	Potency	activity change, negative = inhibition
Cc1nc2n(c(=O)c1CCN1CCC(c3noc4cc(F)ccc34)CC1)CCCC2	inactive	–
CCOC(=O)c1c(C)n(C)c2ccc(O)cc12	–	-6.86%
O=P(O)(O)C(O)(Cn1ccnc1)P(=O)(O)O	–	-3.08%
Cc1cc(=O)oc2cc(O)ccc12	–	-6.69% [at 54.9 µM]
O=c1oc2cc(O)ccc2s1	–	0.0641%
CCC1=C(C)CN(C(=O)NCCc2ccc(S(=O)(=O)NC(=O)NC3CCC(C)CC3)cc2)C1=O (centres undefined)	inactive	–
Cn1c(NCCN(CCO)CCCc2ccc([N+](=O)[O-])cc2)cc(=O)n(C)c1=O	–	-11.3%
CC(C)[C@H](N)C(=O)OCCOCn1cnc2c(=O)[nH]c(N)nc21	–	-6.51%
CC(S)C(=O)NCC(=O)O (centres undefined)	–	-6.41%
O=C(OC1C[C@H]2CC[C@@H](C1)[N+]21CCCC1)C(O)(c1ccccc1)c1ccccc1 (some centres undefined)	–	2.86%
CCCCCCCCCCCCCCCCCCCCCCO	–	-6.15%
C[C@H](Cn1cnc2c(N)ncnc21)OCP(=O)(O)O	–	-1.97%
Nc1nc(N)c(N=O)c(OCC2CCCCC2)n1	–	1.21%
CN1CCC(=C2c3ccccc3CCc3sccc32)CC1	inactive	–
CCCCCCCCOc1ccccc1C(=O)Nc1ccc(C(=O)OCC[N+](C)(CC)CC)cc1	79.4 µM (active)	–
C=C(c1ccc(C(=O)O)cc1)c1cc2c(cc1C)C(C)(C)CCC2(C)C	22.4 µM (active)	–
O=C(O)c1cc(=O)c2c(OCC(O)COc3cccc4oc(C(=O)O)cc(=O)c34)cccc2o1	inactive	–
Cc1cc2cc3c(C)cc(=O)oc3c(C)c2o1	–	-8.32% [at 54.9 µM]

Structure (SMILES)	Potency	activity change, negative = inhibition
COc1ccc(C2(C#N)CCC(C(=O)O)CC2)cc1OC1CCCC1 (centres undefined)	–	-5.53%
COC1=C(OC)C(=O)C(CCCCCCCCCCO)=C(C)C1=O	–	-12.5%
O=C1c2ccccc2-c2n[nH]c3cccc1c23	inactive	–
Cc1cc2c(s1)Nc1ccccc1N=C2N1CCN(C)CC1	inactive	–
CN1C(C(=O)Nc2ccccn2)=C(O)c2sccc2S1(=O)=O	–	-3.27% [at 54.9 µM]
CC[C@]1(O)C[C@H]2CN(CCc3c([nH]c4ccccc34)[C@@](C(=O)OC)(c3cc4c(cc3OC)N(C=O)[C@H]3[C@@](O)(C(=O)OC)[C@H](OC(C)=O)[C@]5(CC)C=CCN6CC[C@]43[C@@H]65)C2)C1	–	-10.2%
O=C(CS(=O)Cc1ccco1)NCC=CCOc1cc(CN2CCCCC2)ccn1 (centres undefined)	–	-8.43%
CN(C)C(=O)COC(=O)Cc1ccc(OC(=O)c2ccc(N=C(N)N)cc2)cc1	–	-6.71%
Cc1ccc(S(=O)(=O)NC(=O)NN2CC3CCCC3C2)cc1 (centres undefined)	inactive	–
O=C(O)c1cn(-c2ccc(F)cc2)c2cc(N3CCNCC3)c(F)cc2c1=O	–	-10.2%
N=C(N=C(N)N)N1CCOCC1	–	6.17% [at 54.9 µM]
CCCOc1ccc2nc(NC(=O)OC)[nH]c2c1	–	-2.58%
S=c1nc[nH]c2nc[nH]c12	–	-8.81%
O=C(NC(Cc1cc(=O)[nH]c2ccccc12)C(=O)O)c1ccc(Cl)cc1 (centres undefined)	–	-4.67%
CCOC(=O)C(C)Oc1cccc2c(=O)n(CC(=O)Nc3ccc4c(c3)OCCO4)ccc12 (centres undefined)	–	-5.75%
CNC[C@@H](O)[C@@H](O)[C@H](O)[C@H](O)CO	–	-2.57%
O=C(NCC1CCCCN1)c1cc(OCC(F)(F)F)ccc1OCC(F)(F)F (centres undefined)	–	-1.3%
